# This is part of a sample that, as a whole, favours compounds with a hit. Of some 79,000 tested, about 15% had one in any assay. Unmarked numbers belong to inactive results. Activity calls are given as the source filed them. Rule as the data show it: active = growth inhibition above about 70%; inactive = the rest.
# Tests used:
# [1] = NCI Yeast Anticancer Drug Screen. Data for the rad50 strain (AID 155);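 also: 0% = growth of vehicle-only cultures of the same strain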; details: S. cerevisiae rad50 strain growth inhibition, stronger effect = higher value
# In short: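 DNA repair mutant yeast, compound exposure, growth read-out; inhibition is taken relative to vehicle.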
# [2] = NCI Yeast Anticancer Drug Screen. Data for the mec2-1 strain (AID 157); details: S. cerevisiae mec2-1 strain, stronger effect = higher value
# In short: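 Mutant yeast (mec2-1) grown with compound; growth inhibition relative to vehicle control reported.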
# [3] = NCI Yeast Anticancer Drug Screen. Data for the sgs1 mgt1 strain (AID 161);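 also: 0% = growth of cultures given vehicle only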; details: S. cerevisiae sgs1 mgt1 strain, stronger effect = higher value
# In short: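 Growth of a repair-deficient yeast mutant was monitored after compound treatment and expressed as inhibition relative to vehicle-treated cultures.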
# [4] = NCI Yeast Anticancer Drug Screen. Data for the cln2 rad14 strain (AID 165);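 also: 0% = growth equal to vehicle treated cultures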; details: S. cerevisiae cln2 rad14 strain, stronger effect = higher value
# In short: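 Readout is yeast growth inhibition versus vehicle-treated controls, using a strain with cln2 and rad14 alterations exposed to compound.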
# [5] = NCI Yeast Anticancer Drug Screen. Data for the bub3 strain (AID 167); details: S. cerevisiae bub3 mutant strain, stronger effect = higher value
# In short: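 In this screen, a yeast mutant lacking normal mitotic checkpoint function is challenged with compound. Relative growth versus vehicle gives the inhibition value.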
# [6] = NCI Yeast Anticancer Drug Screen. Data for the mlh1 rad18 strain (AID 175); details: S. cerevisiae mlh1 rad18 strain growth inhibition, stronger effect = higher value
# In short: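 Genetically defined yeast (DNA repair-deficient) exposed to compounds; growth inhibition determined relative to vehicle.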
# [7] = at 5.0 µM (retest, dose inferred, filed as 0.5)
# [8] = at 50.0 µM (retest, dose inferred, filed as 5.0)
SMILES,"growth inhibition [1, 7] [%]","growth inhibition [1, 8]",growth inhibition ([1]; at 50.0 µM),"growth inhibition [2, 7] [%]","growth inhibition [2, 8]",growth inhibition ([2]; at 50.0 µM),"growth inhibition [3, 7] [%]","growth inhibition [3, 8]",growth inhibition ([3]; at 50.0 µM),"growth inhibition [4, 7] [%]","growth inhibition [4, 8]",growth inhibition ([4]; at 50.0 µM),"growth inhibition [5, 7] [%]","growth inhibition [5, 8]",growth inhibition ([5]; at 50.0 µM),"growth inhibition [6, 7] [%]","growth inhibition [6, 8]",growth inhibition ([6]; at 50.0 µM)
CCN1/C(=C\c2cc[n+](CC)c3ccccc23)C=Cc2ccccc21,-3,96% (active),42.4%,2,96% (active),51.5%,-1,86% (active),32.4%,-8,96% (active),-31.4%,6,97% (active),68.8%,1,97% (active),53.4%
COc1cccc(C2c3cc4c(cc3OC(Nc3ccccc3)C2C)OCO4)c1O (configuration not stated),-8,97% (active),77.5% (active),-8,95% (active),55.1%,1,97% (active),94.8% (active),4,97% (active),89.7% (active),-19,96% (active),53.1%,0,97% (active),96.5% (active)
O=C(CCN1CCCCC1)/C(=C\c1ccc(Cl)cc1)c1ccccc1,5,95% (active),99% (active),7,99% (active),99.4% (active),37,100% (active),99.3% (active),14,91% (active),99.1% (active),20,98% (active),99% (active),16,99% (active),99.2% (active)
c1ccc(CN2CCc3[nH]c4ccccc4c3C2)cc1,-1,-3%,-1.9%,-1,-2%,17.1%,-4,-1%,7.8%,-1,-7%,33.5%,1,6%,-2.45%,-3,-1%,18%
COc1ccc(/C=C2\CCC(CN(C)C)C2=O)cc1 (configuration not stated),19,89% (active),93.8% (active),19,99% (active),93.3% (active),33,99% (active),93.2% (active),27,48%,91.8% (active),36,99% (active),92.6% (active),24,98% (active),88.8% (active)
COc1ccc(C2SCC(=O)N2c2nncs2)cc1 (configuration not stated),-1,5%,50.1%,-3,1%,3.55%,-1,3%,9.5%,2,7%,-8.95%,4,12%,21.7%,2,5%,13.8%
O=C1NOCC1N=Cc1cc(Cl)ccc1O (configuration not stated),9,65%,75.8% (active),3,30%,16.9%,-7,35%,26.9%,0,38%,23.4%,6,61%,58.9%,9,78% (active),84% (active)
N#CC1=CN=C2C=CC=C3N=C(C(Cl)(Cl)Cl)N=C1N32,19,93% (active),49.9%,7,97% (active),39.3%,28,97% (active),87.2% (active),2,91% (active),14.8%,-1,89% (active),20.3%,25,95% (active),76.8% (active)
CNC(Cc1ccccc1)c1ccc(OC)c2ccccc12 (configuration not stated),3,9%,18.2%,6,-16%,10.2%,-3,-10%,14.8%,-1,11%,7.7%,27,25%,51.7%,-2,40%,21.6%

# — PubChem BioAssay (NCI)
